Measurements reported in the antibiotic and cytotoxicity screens of Wong et al. (2023).
About 3,300 (8.5%) of roughly 39,000 compounds were called active. What follows is part of a selection rich in actives, with near analogues and random picks from the rest.

Tested on: HepG2
Experiment: cytotoxicity call (relative viability < 0.9)
Conditions: 10 µM

Which cytotoxicity call does the source give for `COc1ccc([C@@H](N)c2ccncc2)cc1` here?
Its cytotoxicity call is “inactive”.

With `Cc1noc(C)c1NC(=O)N(C)C[C@H]1OCCCC[C@@H](C)Oc2ccc(NC(=O)Nc3ccc(C(F)(F)F)cc3)cc2C(=O)N([C@H](C)CO)C[C@@H]1C` as the molecule, how does the cytotoxicity call read?
The cytotoxicity call was “inactive”.

`Cc1noc(C)c1S(=O)(=O)Nc1ccc2c(c1)CC(=O)N([C@@H](C)CO)C[C@@H](C)[C@H](CN(C)C(=O)Nc1ccccc1)O2` was tested. Which cytotoxicity call did it give?
The cytotoxicity call was “inactive”.

How did the cytotoxicity call turn out when `CSCC[C@H](NC(=O)[C@H](Cc1c[nH]c2ccccc12)NC(=O)CNC(=O)[C@@H](NC(=O)[C@H](Cc1ccc(OS(=O)(=O)O)cc1)NC(=O)[C@H](CC(=O)O)NC(=O)[C@H](CCC(N)=O)NC(=O)[C@@H]1CCC(=O)N1)[C@@H](C)O)C(=O)N[C@@H](CC(=O)O)C(=O)N[C@@H](Cc1ccccc1)C(N)=O` was run?
Its cytotoxicity call is “inactive”.

For `Cc1noc(C)c1NC(=O)Nc1ccc2c(c1)C(=O)N([C@H](C)CO)C[C@@H](C)[C@@H](CN(C)CC1CCCCC1)OCCCC[C@H](C)O2`, which cytotoxicity call is on record?
Its cytotoxicity call is “inactive”.

`COCC#Cc1ccc2c(c1)O[C@H](CN(C)S(=O)(=O)c1ccc(OC)cc1)[C@H](C)CN([C@H](C)CO)S2(=O)=O` was tested. Which cytotoxicity call did it give?
The cytotoxicity call was “inactive”.

With `C[C@@H]1CN([C@@H](C)CO)C(=O)c2cc(NC(=O)Nc3cccc4ccccc34)ccc2O[C@@H](C)CCCCO[C@@H]1CN(C)Cc1ccccc1` as the molecule, how does the cytotoxicity call read?
Its cytotoxicity call is “active”.

For `CC(C)NC(=O)N(C)C[C@@H]1Oc2ccc(NC(=O)NC3CCCCC3)cc2C(=O)N([C@@H](C)CO)C[C@@H]1C`, which cytotoxicity call is on record?
The cytotoxicity call was “inactive”.

Which cytotoxicity call does the source give for `CCCNC(=O)N1C[C@H](C)[C@H](OC)CN(C)C(=O)c2ccc(NS(=O)(=O)CC(F)(F)F)cc2OC[C@@H]1C` here?
The cytotoxicity call was “inactive”.

With `C[C@@H]1CN([C@@H](C)CO)C(=O)c2c(c3ccccc3n2C)-c2ccccc2CO[C@H]1CN(C)S(=O)(=O)c1ccc(Cl)cc1` as the molecule, how does the cytotoxicity call read?
Its cytotoxicity call is “active”.

Which cytotoxicity call does the source give for `Cn1c(=O)cc(N2CCCC(N)C2)n(Cc2ccccc2C#N)c1=O.O=C(O)c1ccccc1` (stereo not drawn) here?
Its cytotoxicity call is “active”.

How did the cytotoxicity call turn out when `C[C@@H]1CN([C@@H](C)CO)C(=O)c2cccc(NC(=O)Nc3ccc4c(c3)OCO4)c2O[C@H]1CN(C)Cc1ccc(Cl)c(Cl)c1` was run?
The cytotoxicity call was “inactive”.

For `COc1ccc(/C=C/C(=O)C=C(O)/C=C/c2ccc(OC)c(OC)c2)cc1OC`, which cytotoxicity call is on record?
The cytotoxicity call was “inactive”.

For `O=C1CN(S(=O)(=O)Cc2ccccc2)C[C@@H]2[C@@H](c3ccc(C#Cc4cccc(F)c4)cc3)[C@H](CO)N12`, which cytotoxicity call is on record?
Its cytotoxicity call is “inactive”.

Which cytotoxicity call does the source give for `COc1ccc(S(=O)(=O)Nc2ccc3c(c2)C(=O)N([C@H](C)CO)C[C@@H](C)[C@@H](CN(C)S(=O)(=O)c2cn(C)cn2)O3)cc1` here?
Its cytotoxicity call is “inactive”.

Which cytotoxicity call does the source give for `C[C@@H]1CN([C@H](C)CO)C(=O)CCCn2nncc2CO[C@H]1CN(C)S(=O)(=O)c1ccc(Oc2ccccc2)cc1` here?
Its cytotoxicity call is “inactive”.
